A selection: hits, their analogues and other compounds. The true share with any hit is near 4.6%.
TRHR ag: agonists of human TRH receptor; 360,000 compounds, 0.18% hits; TRHR cells, calcium flux fluo-8, FDSS agonist mode; AID 493084; P34981; activation, % at 2 µM; also: 0% is about no effect
Target sequence (P34981 whole entry, looked up): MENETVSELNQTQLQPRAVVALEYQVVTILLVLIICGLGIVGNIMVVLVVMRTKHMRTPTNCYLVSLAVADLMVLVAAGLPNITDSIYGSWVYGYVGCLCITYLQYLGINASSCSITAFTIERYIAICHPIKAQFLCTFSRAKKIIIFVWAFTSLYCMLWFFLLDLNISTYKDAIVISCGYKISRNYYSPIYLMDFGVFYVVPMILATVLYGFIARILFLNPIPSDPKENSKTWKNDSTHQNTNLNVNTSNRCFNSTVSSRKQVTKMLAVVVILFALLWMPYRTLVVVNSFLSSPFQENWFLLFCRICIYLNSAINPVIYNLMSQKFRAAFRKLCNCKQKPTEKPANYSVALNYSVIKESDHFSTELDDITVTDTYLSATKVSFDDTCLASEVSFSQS
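Read-out: compound-evoked intracellular calcium rise in TRHR cells, fluo-8 dye, kinetic FDSS fluorescence at 1 s/cycle following a 10-cycle baseline. Cells cultured overnight before dye loading (30 min–1.5 h, RT).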
D1 ag: human D1 receptor agonism; HEK293 T-REx D1 cells, calcium flux, agonist mode; 360,000 compounds, 1% hits; P21728; activation, % at 2 µM; also: 0% is about no effect
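Tetracycline-induced HEK293 TREx D1 cells, force-coupled to calcium signalling, were dye-loaded with a no-wash calcium kit. Compound was pin-added after a 10 s baseline. Fluorescence was read kinetically at 1 cycle/s for 180 s, with calcium rises flagged as agonism.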
TRHR enhancer: allosteric enhancers of human TRH receptor; TRHR cells, fluo-8 calcium fluorescence, EC20 TRH enhancement; enhancement, % at 2 µM; 360,000 compounds, 0.66% hits; P34981; in the data active = enhancement above about 30%; also: 0% is about no effect
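TRHR-expressing cells loaded with fluo-8 calcium dye were read kinetically (ex 480/em 530) during compound addition, then stimulated with an EC20 of TRH (10 nM final). Enhancement of the Gq-mediated intracellular calcium response was scored.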
D1 potentiator: potentiators of human D1 dopamine receptor; P21728; HEK293 TREx D1 cells, calcium flux, dopamine EC20 potentiation; potentiation, % at 10 µM; 360,000 compounds, 0.036% hits; AID 504651; in the data active = potentiation above about 30%; also: 0% is about no effect
D1 antag: antagonists of human D1 dopamine receptor. P21728. 360,000 compounds, 3.2% hits. activity change, negative = inhibition, % at 10 µM. HEK293 TREx D1 cells, calcium flux, dopamine EC80; stronger effect = lower value; in the data active = activity change below about -30%; also: % is scaled to controls: 0 for no effect and ±100 for the full control effect
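After overnight tetracycline induction at 30 C, force-coupled D1 HEK293 cells took up a no-wash calcium dye at room temperature. Compounds were added and monitored 180 s, and the response to EC80 dopamine was then recorded.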
* hit, by the source's call; x = no result given. Rule as the data show it, unless noted: active = activation above about 30%; inactive = the rest.

SMILES | TRHR ag | D1 ag | TRHR enhancer | D1 potentiator | D1 antag
Cc1ccccc1CN(c1ccc(C(=O)N/N=C/c2ccc(OCC(N)=O)cc2)cc1)S(C)(=O)=O | -1 | 4 | -4 | -2 | -5
CC(C)N(Cc1ccccc1)S(=O)(=O)c1ccc(Cl)nc1 | 0 | 0 | -7 | -8 | -41*
COc1ccc2ccccc2c1/C=N/NC(=O)c1ccc(C)nc1 | -1 | 0 | 5 | 3 | -1
O=C(c1cc(-c2ccc(Cl)cc2Cl)on1)N1CCCC1 | -1 | 1 | -2 | -6 | 0
Cc1ccc(CS(=O)(=O)c2ccccc2-c2nnc(-c3ccc(Cl)cc3)o2)cc1 | 1 | 15 | -3 | -6 | -39*
CN(C(=O)c1cc2sccc2n1C)C1CCCCC1 | 0 | 3 | -1 | 2 | -35*
O=C(Nc1ccccc1C(=O)O)c1ccc(NC(=O)C2CC2)cc1 | 0 | 1 | 11 | -6 | -11
Cc1ccccc1Nc1c(-c2cccnc2)nc2ccc(Cl)cn12 | -1 | 0 | -3 | -3 | -7
O=S(=O)(c1ccc2[nH]ccc2c1)N1CCCCCC1 | 0 | 1 | -8 | -2 | -30*
Cn1nc(C(F)(F)F)c2cc(C(=O)Nc3ccc(C(F)(F)F)cc3)sc21 | 2 | 21 | -11 | -7 | -45*
CCc1ccc(NC(=O)CSC2=Nc3ccccc3C3=NC(CCC(=O)NCCc4ccccc4)C(=O)N23)cc1 (stereo unspecified) | 0 | 0 | -5 | -1 | -20
CCCNC(=S)Nc1ccc2nc(-c3ccccn3)c(-c3ccccn3)nc2c1 | 0 | 2 | 3 | -11 | -37*
COc1cc(NS(=O)(=O)c2cc(Br)cc3c2N(C(=O)C2CC2)CC3)cc(OC)c1 | 0 | 3 | -5 | -2 | 1
COc1ccc(CN2CCc3c(c(=O)n4ncc(C(=O)N5CCN(c6ccccc6OC)CC5)c4n3C)C2)cc1 | 0 | 5 | -10 | -2 | -2
Cc1oc(-c2ccc(Cl)cc2)nc1Cn1c(=O)cc(C)c2c(C)nn(-c3ccccc3)c21 | 0 | 4 | 5 | -5 | -12
O=C(Nc1ccc(Cl)cc1)C1CCCN1C(=O)NCc1ccccc1 (stereo unspecified) | -1 | 0 | -3 | -7 | -22
CCCCN1C(=O)/C(=C/C=C2\SCCN2C)SC1=S | 20 | 94* | -1 | -1 | -39*
CCOC(=O)c1cccc(NC(=O)NC(C)c2c(-n3cccc3)sc3c2CCN(C)C3)c1 (stereo unspecified) | -1 | 36* | 3 | -3 | 1
COc1ccccc1CC(=O)Nc1ccc(S(=O)(=O)N(C)C2CCN(C)CC2)cc1 | 0 | 2 | 0 | -3 | 8
O=C(Cc1ccc(NC(=O)N2CCSc3ncccc32)cc1)NCCc1ccccc1 | 0 | 4 | 2 | -1 | -13
CCOC(=O)C1=NN(C(=O)c2ccc(OC)cc2)C(O)(c2ccc(Cl)cc2)C1 (stereo unspecified) | 14 | 128* | -2 | -4 | -27
COc1ccc(-c2csc(NC(=O)c3ccccc3NS(=O)(=O)c3ccc(F)c(F)c3)n2)cc1 | 1 | 23 | -9 | -10 | -49*
COc1cccc(-n2c(=O)c3c4c(sc3n(Cc3ccc(F)cc3Cl)c2=O)CCCC4)c1 | -2 | 5 | 2 | 1 | 1
O=C(Nc1ccc(F)cc1)c1cncs1 | 0 | 2 | -1 | -10 | -4
CCN1/C(=C/C=C/C=C/C=C/c2sc3ccccc3[n+]2CC)Sc2ccccc21 | 1 | 0 | 32* | 2 | 0
SMILES | TRHR ag | D1 ag | TRHR enhancer | D1 potentiator | D1 antag
O=C(c1ccccc1)N1CCN(C(=O)c2ccc3c(c2)OCCO3)CC1 | 0 | 1 | 4 | -3 | -39*
CCCc1cc(-c2n[nH]c(C)c2-c2ccc(C(=O)OCC)o2)c(O)cc1O | 0 | 65* | 2 | -2 | 63
O=c1[nH]c(C2CCN(S(=O)(=O)c3ccccc3)CC2)nc2c1nnn2Cc1c(F)cccc1Cl | 0 | 5 | 4 | -4 | 8
Fc1ccc(N2CCN(c3ncnc4nc[nH]c34)CC2)cc1 | 1 | 2 | 22 | -9 | -54*
CCN(C(=O)CCc1nc(-c2ccc(OC)cc2)no1)c1cc(OC)ccc1OC | 0 | 30 | -4 | -4 | -49*
CCn1c(/C=C/c2c[nH]c3ccccc23)nc2ccccc2c1=O | -2 | 1 | -3 | 1 | -14
O=C(C1CCCN(S(=O)(=O)c2ccc(Br)cc2)C1)N1CCOCC1 (stereo unspecified) | 0 | 6 | 3 | 6 | -53*
O=C(Nc1ccc2c(c1)CCCN2C(=O)c1cccs1)c1ccccc1 | -1 | 2 | -5 | -5 | -28

Screens (PubChem)
